# tim23-1 inh: growth inhibitors of tim23-1 mutant yeast. AID 463212. inhibition, % at 20 µM. S. cerevisiae tim23-1 growth, BacTiter-Glo luminescence, 24 h. actives 1.3% (n = 330,000);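 active = growth inhibition of the mutant yeast at or above 50%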;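 also: temperature-sensitive mutant grown at 25 °C; plate controls were DMSO-treated mutant yeast for no effect and medium wells lacking yeast for full effect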
# NALP3 yeast inh: NALP3 inhibition in yeast; inhibition, % at 10 µM; actives 0.39% (n = 330,000); Yeast reconstituted NLRP3/ASC/caspase-1, beta-gal luminescence, 24 h;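 active = inhibition of 50% or more; inactive = inhibition below 50%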;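 also: plate controls were induced DMSO wells for no effect and uninduced yeast grown without galactose for full effect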
# tim10-1 inh: tim10-1 yeast growth inhibition; actives 2.2% (n = 330,000); AID 463190; S. cerevisiae tim10-1 ts strain growth, BacTiter-Glo, 24 h; inhibition, % at 20 µM;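 active = inhibition of at least 40%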;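 also: mutant grown at 25 °C; 0% = DMSO wells with yeast and 100% = wells holding no yeast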
# V-ATPase pHluor: regulators of yeast V-ATPase proton transport; S. cerevisiae, pHLuorin cytosolic pH fluorescence; AID 504577; actives 0.37% (n = 350,000); response, % at 10 µM; in the data active = response mostly above about 7.3%, no sharp cut-off; inactive = mostly below about 5.4%; also: actives read high
# NALP1 yeast inh: NALP1 inhibition; inhibition, % at 10 µM; actives 0.61% (n = 280,000); S. cerevisiae NALP1/ASC/caspase-1 growth, X-gal OD620, 72 h; in the data active = inhibition mostly above about 24%, no sharp cut-off; inactive = mostly below about 32%
# TIM10 inh: growth inhibitors of TIM10 yeast strain; actives 1.4% (n = 330,000); S. cerevisiae TIM10 strain growth, BacTiter-Glo luminescence, 24 h; inhibition, % at 10 µM;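 active = inhibition of 40% or more at the single tested concentration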;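 also: wild-type TIM10 isogenic control strain grown at permissive 25 °C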
# tim10-1 conf: confirmation of tim10-1 mutant yeast growth inhibitors | shares compounds with tim10-1 inh | S. cerevisiae tim10-1 ts strain growth, BacTiter-Glo, 24 h | inhibition, % at 20 µM | actives 56% (n = 7,400) | AID 463213;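 active = inhibition of yeast growth at or above a set limit in either of two repeat tests at 20 µM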;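 also: tim10-1 mutant grown at permissive 25 °C to find synthetic lethal compounds; 0% = DMSO yeast wells and 100% = medium wells without yeast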
# Numbers without * were called inactive; i = inactive; / = no result given. Compounds with a hit are over-represented: about 4.2% of the library has one in this group of screens.
SMILES,tim23-1 inh,NALP3 yeast inh,tim10-1 inh,V-ATPase pHluor,NALP1 yeast inh,TIM10 inh,tim10-1 conf
CNc1ccccc1C(C)(C)c1cc(-c2cccc([N+](=O)[O-])c2)no1,27,26,43*,0,-7,37,33*
CC/C(=N\NC(=O)C1CCCC1)c1cccc(Br)c1,25,6,11,0,-9,7,/
CCOC(=O)c1cnc(Nc2nc3ccccc3o2)nc1CSc1nnc(C)s1,11,9,50*,-1,/,10,16
COc1cc(C(C)=O)ccc1OCC(=O)Nc1ccc2nc(C)sc2c1,16,24,9,0,/,-5,/
Nc1cc(S(=O)(=O)N2CCCCC2)ccc1N1CCCCC1,34,25,45*,-1,/,24,27
CCn1c(CN2CCN(c3ccc(Cl)cc3)CC2)nc2ccccc21,36,18,52*,-4,8,36,34*
CCOC(=O)Cn1cc(Cl)cc(C(=O)Nc2ccccc2)c1=O,34,17,3,1,15,9,/
CCN(CC)c1ccc(C2Nc3cccc4cccc(c34)N2)c(O)c1,29,-3,43*,0,2,19,27
CCCCc1ccccc1NC(=S)NC1CCCC1,40,26,43*,-1,10,32,12
COc1ccccc1OCC(=O)N/N=C1/C=C(C)CC1,11,28,-4,0,4,4,/
CCOC(=O)C1=C(COC(=O)c2ccc(Cl)cc2[N+](=O)[O-])NC(=O)NC1C (centres undefined),-10,13,-14,1,/,6,/
Cc1cc(NCc2ccccn2)n2nc(C)c(-c3ccccc3)c2n1,-23,18,-10,1,-12,20,/
COc1cccc(OC)c1C(=O)Nc1ccc(Br)c(C(=O)c2ccccc2)c1,35,7,41*,-3,10,5,9
Cc1cc(C(=O)C(C)OC(=O)c2ccc(NC(=O)CC#N)cc2)c(C)n1-c1ccccc1 (centres undefined),34,17,42*,-5,/,26,19
COc1ccccc1-c1nn2c(C3COc4ccccc4O3)nnc2s1 (centres undefined),46,-11,46*,0,-2,35,48*
C=CCN(Cc1cccs1)C(=O)COc1ccc2c(c1)OCO2,15,32,-19,-2,/,7,/
CC(=O)Nc1ccc2nc(CN3CCC(CO)(CCc4ccccc4)CC3)ccc2c1,-12,-1,4,-2,i,9,/
Cc1c(NC(=O)CN2CCN(c3ccc(O)cc3)CC2)c(=O)n(-c2ccccc2)n1C,1,7,-11,-4,11,-1,/
Clc1ccccc1-c1nn2c(-c3ccccn3)nnc2s1,30,0,40*,1,3,12,40*
OC1CCCN(c2c3c(nc4cc(-c5cccc(Cl)c5)nn24)CCC3)C1 (centres undefined),21,28,33,1,22,-23,/
O=C(COC(=O)Cc1cn2ccsc2n1)Nc1nc2ccccc2s1,21,-8,20,0,-7,6,/
CC(C)(C)c1ccc(-c2csc(NNC3=NCCCCC3)n2)cc1,37,10,45*,5,0,23,22
Nc1nc(NCCCN2CCOCC2)nc(Nc2ccccc2F)c1[N+](=O)[O-],-12,25,16,-1,10,9,/
O=C1CN(Cc2ccccc2)C(=NCc2ccco2)S1,34,27,45*,-2,/,4,20
CN(C)c1ccc([C@@H]2[C@@H]([N+](=O)[O-])[C@H]3C=Cc4ccccc4N3[C@H]2C(=O)c2ccc(Cl)cc2)cc1,33,10,45*,-1,30,17,26
N#Cc1ccccc1OCC(=O)NC(=O)NCc1ccco1,11,2,16,-4,/,9,/
COc1cccc(Nc2cc(N3CCOCC3)c3nonc3c2[N+](=O)[O-])c1,9,13,15,1,4,8,/
CCc1nc(N)c(C#N)c(-c2ccncc2)c1C,15,10,15,1,11,-16,/
Cc1ccnc(NC(=O)COC(=O)C2COc3ccccc3O2)n1 (centres undefined),-3,-1,64*,3,19,-3,10

# High-throughput results: PubChem BioAssay, several laboratories
